Experimental findings from PubChem BioAssay (Tox21) are described below.

Values without a mark were called inactive. Results filed as inconclusive are left out. Calls of active or inactive are those of the source. Unless noted, calls come from the whole dose curve; as a rule, active = well fitted curve in the direction sought with a large enough effect in the repeat runs; inconclusive = weak or mixed curves; inactive = no such curve, though single readings can be large; an effect the other way counts as inactive or inconclusive.

Assay [1] deals with Thyrotropin-releasing hormone receptor (Homo sapiens) (UniProt P34981). The experiment in a line: qHTS assay to identify small molecule agonists of the thyrotropin-releasing hormone receptor (TRHR) signaling pathway (AID 1346891; calls by dose curve;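 note: HEK293 cells expressing TRHR with calcium dye readout; series mostly up to about 58 µM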). The essentials: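 In 1536-format, 1500 TRHR-Hek293 cells per well grew 18 h, took up calcium dye for 2 h at 37 °C, received compound, and were read kinetically; 15-point titrations, triplicates.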
Chain of Thyrotropin-releasing hormone receptor (Homo sapiens) (P34981 whole entry, looked up): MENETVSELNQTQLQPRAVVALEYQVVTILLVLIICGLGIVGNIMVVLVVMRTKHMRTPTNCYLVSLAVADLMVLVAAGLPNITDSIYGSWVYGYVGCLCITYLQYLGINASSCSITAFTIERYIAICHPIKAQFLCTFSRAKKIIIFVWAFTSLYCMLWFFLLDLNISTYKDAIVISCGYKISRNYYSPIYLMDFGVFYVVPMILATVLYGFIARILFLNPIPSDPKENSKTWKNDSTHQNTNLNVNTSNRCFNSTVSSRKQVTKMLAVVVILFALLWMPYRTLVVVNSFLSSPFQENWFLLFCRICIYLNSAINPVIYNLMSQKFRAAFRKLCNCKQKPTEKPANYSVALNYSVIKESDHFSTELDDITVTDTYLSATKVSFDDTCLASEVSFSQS
(In qHTS, concentration-response curves come from the screen itself.)

The nature of assay [2]: Human pregnane X receptor (PXR) small molecule agonists, qHTS cell viability counter screen (AID 1346977). Note: nearly all actives have a fitted effect of over 50% in size. The essentials:
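Readout is CellTiter-Fluor fluorescence from PXR-Luc HepG2 cells. Plated cells rested 5hr, then were treated with compounds for 24hr at 37C and 5% CO2, with reagent present during the last hour.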

Assay [3] can be described thus: Caspase-3/7 induction in HepG2 cells by small molecules, qHTS assay (AID 1346978). Note: nearly all actives have a fitted effect of over 15% in size. Summed up:
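Caspase-3/7 induction was measured by Caspase-Glo 3/7 luminescence (30 min, room temperature) after a 17 hr compound exposure of wild-type HepG2 cells seeded at 2,000 per well and pre-incubated 5 hr.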

A short description of assay [4]: Caspase-3/7 induction in CHO-K1 cells by small molecules, qHTS cell viability counter screen (AID 1346979). Note: nearly all actives have a fitted effect of over 35% in size. The essentials: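 To flag cytotoxic compounds, treated CHO-K1 wild-type cells were given CellTiter-Fluor at 16hr and read fluorescently after 1hr at 37C; the caspase-3/7 luminescence was measured in these same wells.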
Assay [5] in a line: Caspase-3/7 induction in CHO-K1 cells by small molecules, qHTS assay (AID 1346980). Note: nearly all actives have a fitted effect of over 15% in size. Summed up: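 Luminescent Caspase-Glo 3/7 read (30min, room temperature) quantified apoptosis induction. Cells were wild-type CHO-K1, treated with compound for 17hr at 37 C and 5% CO2.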
The nature of assay [6]: Caspase-3/7 induction in HepG2 cells by small molecules, qHTS cell viability counter screen (AID 1346981). Note: series mostly up to about 92 µM; nearly all actives have a fitted effect of over 30% in size. The essentials:
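Wild-type HepG2 cells, 2,000/well, settled 5 hr at 37 C, 5% CO2 before compound addition. Viability read by CellTiter-Fluor fluorescence, reagent added after 16 hr compound exposure, then 1 hr at 37C, in the same wells as the caspase read.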

Assay [7] concerns the target Nuclear receptor subfamily 1 group I member 2 (Homo sapiens) (UniProt O75469). Kind of assay: Human pregnane X receptor (PXR) small molecule agonists, qHTS assay (AID 1346982). Note: nearly all actives have a fitted effect of over 35% in size. Note: potency is the fitted concentration of half-maximal effect. Summed up:
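PXR-Luc HepG2 reporter cells (CYP3A4-driven luciferase) in 5% charcoal-stripped FBS medium, plated 5 h before compound addition, then treated 24 h at 37C. Luciferase read by ONE-Glo luminescence after 30 min at room temperature.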

Assay [8] concerns the target Cytochrome P450 2D6 (Homo sapiens) (UniProt P10635). Kind of assay: Cytochrome P450 Family 2 Subfamily D Member 6 (CYP2D6) small molecule antagonists: luciferase reporter qHTS assay (AID 1671196). Note: nearly all actives have a fitted effect of over 50% in size. Note: potency is the fitted concentration of half-maximal effect. Summed up:
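Cell-free P450-Glo system: CYP2D6 with proluciferin substrate was pre-incubated with compound for 10 min, then reacted with NADPH regeneration for 1 h at room temperature. Luciferin product was detected after 20 min, and data were reported as relative luminescence units.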

The target of assay [9] is Cytochrome P450 2C19 (Homo sapiens) (UniProt P33261). The experiment in a line: Cytochrome P450 Family 2 Subfamily C Member 19 (CYP2C19) small molecule antagonists: luciferase reporter qHTS assay (AID 1671197). Note: nearly all actives have a fitted effect of over 65% in size. Note: potency is the fitted concentration of half-maximal effect. The essentials: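 Inhibition of CYP2C19 was scored from loss of luminescence in a P450-Glo proluciferin substrate assay, NADPH-started and run 1 h at 37C, with ketoconazole as positive control.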
Chain of Cytochrome P450 2C19 (Homo sapiens) (P33261 whole entry, looked up): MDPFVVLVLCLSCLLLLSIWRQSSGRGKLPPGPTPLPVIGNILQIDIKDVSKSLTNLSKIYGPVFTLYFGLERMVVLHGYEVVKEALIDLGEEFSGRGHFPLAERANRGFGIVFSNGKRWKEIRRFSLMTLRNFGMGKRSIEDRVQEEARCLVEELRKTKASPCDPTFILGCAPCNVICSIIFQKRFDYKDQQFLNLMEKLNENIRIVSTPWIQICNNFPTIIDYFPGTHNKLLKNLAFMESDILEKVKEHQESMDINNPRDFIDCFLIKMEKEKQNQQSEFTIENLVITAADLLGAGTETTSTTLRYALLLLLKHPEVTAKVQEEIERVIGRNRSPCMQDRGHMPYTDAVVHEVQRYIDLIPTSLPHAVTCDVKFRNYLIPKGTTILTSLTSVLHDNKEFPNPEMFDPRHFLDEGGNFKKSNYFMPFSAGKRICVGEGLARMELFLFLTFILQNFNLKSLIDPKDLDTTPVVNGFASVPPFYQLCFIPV
(Reporter assays use an easily measured gene product as a stand-in for the process of interest.)

For assay [10], the target named is Cytochrome P450 2C9 (Homo sapiens) (UniProt P11712). The experiment in a line: Cytochrome P450 Family 2 Subfamily C Member 9 (CYP2C9) small molecule antagonists: luciferase reporter qHTS assay (AID 1671198). Note: nearly all actives have a fitted effect of over 50% in size. Note: potency is the fitted concentration of half-maximal effect. The essentials:
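Enzyme-substrate mix preincubated with compound 10 min at room temperature; reaction started with NADPH regeneration solution, 1 h 37C. Luminescent luciferin product read after 20 min detection reagent.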

Assay [11] addresses Cytochrome P450 1A2 (Homo sapiens) (UniProt P05177). Kind of assay: Cytochrome P450 Family 1 Subfamily A Member 2 (CYP1A2) small molecule antagonists: luciferase reporter qHTS assay (AID 1671199). Note: nearly all actives have a fitted effect of over 50% in size. Note: potency is the fitted concentration of half-maximal effect. Summed up:
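P450-Glo CYP1A2 enzyme–proluciferin substrate mix with compound 10 min at room temperature, then NADPH regeneration 1 h at room temperature. Luciferin detection reagent added, luminescence read after 20 min; furafylline positive control.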

For assay [12], the target named is Voltage-gated inwardly rectifying potassium channel KCNH2 (Homo sapiens) (UniProt Q12809). The experiment in a line: Human Ether-a-go-go-Related Gene (hERG) channel small molecule antagonists: fluorescence cell-based qHTS assay (AID 1671200). Summed up: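 Measured: Tl+ flux via fluorescence (480/540 nm) in hERG-expressing U2OS cells after 1 h dye loading at room temperature.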
Chain of Voltage-gated inwardly rectifying potassium channel KCNH2 (Homo sapiens) (Q12809 whole entry, looked up): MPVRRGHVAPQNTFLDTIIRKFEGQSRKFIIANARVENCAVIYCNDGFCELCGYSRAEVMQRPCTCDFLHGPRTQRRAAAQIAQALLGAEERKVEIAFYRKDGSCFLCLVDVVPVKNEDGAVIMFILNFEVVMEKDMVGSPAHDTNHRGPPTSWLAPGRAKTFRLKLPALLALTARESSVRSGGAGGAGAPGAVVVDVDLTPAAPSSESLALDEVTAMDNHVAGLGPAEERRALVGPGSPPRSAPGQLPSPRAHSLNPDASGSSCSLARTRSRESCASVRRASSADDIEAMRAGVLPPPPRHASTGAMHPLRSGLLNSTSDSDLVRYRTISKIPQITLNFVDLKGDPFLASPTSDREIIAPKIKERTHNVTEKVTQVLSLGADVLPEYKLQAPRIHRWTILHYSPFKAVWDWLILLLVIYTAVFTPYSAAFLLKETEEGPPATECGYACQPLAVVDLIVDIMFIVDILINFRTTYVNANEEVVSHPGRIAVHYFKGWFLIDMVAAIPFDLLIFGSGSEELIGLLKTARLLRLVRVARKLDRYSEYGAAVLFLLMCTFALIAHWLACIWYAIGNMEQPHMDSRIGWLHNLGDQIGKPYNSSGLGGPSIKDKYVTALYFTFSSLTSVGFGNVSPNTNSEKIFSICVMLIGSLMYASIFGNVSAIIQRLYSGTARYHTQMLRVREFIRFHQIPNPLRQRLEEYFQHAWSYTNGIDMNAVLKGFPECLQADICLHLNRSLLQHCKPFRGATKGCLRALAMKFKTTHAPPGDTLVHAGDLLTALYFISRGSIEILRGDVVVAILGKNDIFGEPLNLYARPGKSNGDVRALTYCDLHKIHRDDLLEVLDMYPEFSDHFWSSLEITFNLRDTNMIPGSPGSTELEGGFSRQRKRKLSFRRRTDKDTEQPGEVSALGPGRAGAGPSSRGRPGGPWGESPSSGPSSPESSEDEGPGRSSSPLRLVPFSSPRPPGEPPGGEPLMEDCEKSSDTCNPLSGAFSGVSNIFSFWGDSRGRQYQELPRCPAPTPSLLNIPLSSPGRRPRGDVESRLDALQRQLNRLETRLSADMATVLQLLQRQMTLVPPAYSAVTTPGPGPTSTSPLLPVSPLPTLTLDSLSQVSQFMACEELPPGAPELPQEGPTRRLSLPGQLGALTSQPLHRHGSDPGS
In general terms: Block of hERG is tested as a sign of cardiac risk.

In assay [13] the target is Cytochrome P450 3A4 (Homo sapiens) (UniProt P08684). The experiment in a line: Cytochrome P450 Family 3 Subfamily A Member 4 (CYP3A4) small molecule antagonists: luciferase reporter qHTS assay (AID 1671201). Summed up: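 Setup: enzyme-substrate mix, compound pin transfer, 10 min RT. Reaction: NADPH regeneration solution, 1 h RT. Readout: detection reagent stops turnover, luminescence measured after 20 min, expressed in relative luminescence units.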
Chain of Cytochrome P450 3A4 (Homo sapiens) (P08684 whole entry, looked up): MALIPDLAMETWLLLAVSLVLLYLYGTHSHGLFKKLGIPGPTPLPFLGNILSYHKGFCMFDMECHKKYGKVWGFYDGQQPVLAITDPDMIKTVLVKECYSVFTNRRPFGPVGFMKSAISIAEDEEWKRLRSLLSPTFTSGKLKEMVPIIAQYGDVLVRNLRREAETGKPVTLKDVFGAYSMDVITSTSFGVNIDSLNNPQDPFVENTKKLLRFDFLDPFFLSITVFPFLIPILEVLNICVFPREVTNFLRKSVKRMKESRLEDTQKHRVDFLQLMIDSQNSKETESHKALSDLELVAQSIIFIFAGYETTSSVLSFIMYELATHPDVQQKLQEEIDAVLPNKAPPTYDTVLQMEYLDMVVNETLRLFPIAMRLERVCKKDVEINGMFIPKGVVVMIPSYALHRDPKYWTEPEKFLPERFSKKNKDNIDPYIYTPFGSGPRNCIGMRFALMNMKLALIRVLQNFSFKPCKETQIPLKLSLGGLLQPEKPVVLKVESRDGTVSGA

Assay [14] addresses Nuclear receptor subfamily 1 group I member 2 (Rattus norvegicus) (UniProt Q9R1A7). The experiment in a line: Rat pregnane X receptor (rPXR) activation by small molecules, qHTS assay (AID 1346983). Note: nearly all actives have a fitted effect of over 20% in size. Particulars: rPXR luciferase reporter cells, One-Glo luminescence, 24 h; max activation: stronger effect = higher value. Summed up: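 Luminescent readout (One-Glo luciferase, 30 min room temperature) followed 24 hr compound treatment at 37 C of rPXR cells plated 2,000 per well and preincubated 5hr; qHTS format with compounds delivered in DMSO.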

The target of assay [15] is Nuclear receptor subfamily 1 group I member 2 (Homo sapiens) (UniProt O75469). The experiment in a line: CYP3A4 induction through human pregnane X receptor (PXR) by small molecules, qHTS assay (AID 1346984). Note: nearly all actives have a fitted effect of over 40% in size. The essentials:
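DPX-2 HepG2 cells carrying a PXR response element and CYP3A4-promoter luciferase construct, treated with compounds 24 hr at 37C. Then P450-Glo CYP3A4 Luciferin-IPA substrate (3uM final) for 3 hr at 37C, One-Glo added, luminescence read.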

Assay [16] shares this target. The experiment in a line: Human pregnane X receptor (PXR) activation by small molecules, qHTS assay (AID 1346985). Note: nearly all actives have a fitted effect of over 40% in size. The essentials: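 DPX-2 cells (HepG2 co-transfected with a PXR response element and a CYP3A4-promoter luciferase construct) were seeded at 2,000 per well, rested 5 hr at 37C, then exposed to DMSO-dissolved compounds for 24 hr. Activation was read as luciferase luminescence.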
% is set by controls: 0 for no effect and ±100 for the full control effect.

Chain of Nuclear receptor subfamily 1 group I member 2 (Homo sapiens) (O75469 whole entry, looked up): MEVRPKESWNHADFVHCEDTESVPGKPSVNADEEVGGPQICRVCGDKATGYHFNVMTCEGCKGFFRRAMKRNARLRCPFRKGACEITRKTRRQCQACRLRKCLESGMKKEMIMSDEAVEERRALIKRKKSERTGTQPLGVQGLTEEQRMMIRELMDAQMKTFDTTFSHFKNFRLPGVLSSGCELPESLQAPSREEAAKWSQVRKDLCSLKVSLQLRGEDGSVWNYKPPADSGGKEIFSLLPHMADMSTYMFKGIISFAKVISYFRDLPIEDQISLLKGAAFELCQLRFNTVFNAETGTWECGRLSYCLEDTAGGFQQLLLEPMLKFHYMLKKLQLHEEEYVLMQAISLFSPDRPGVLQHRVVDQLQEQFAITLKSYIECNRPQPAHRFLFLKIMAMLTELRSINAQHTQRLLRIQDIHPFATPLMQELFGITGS
Chain of Cytochrome P450 2D6 (Homo sapiens) (P10635 whole entry, looked up): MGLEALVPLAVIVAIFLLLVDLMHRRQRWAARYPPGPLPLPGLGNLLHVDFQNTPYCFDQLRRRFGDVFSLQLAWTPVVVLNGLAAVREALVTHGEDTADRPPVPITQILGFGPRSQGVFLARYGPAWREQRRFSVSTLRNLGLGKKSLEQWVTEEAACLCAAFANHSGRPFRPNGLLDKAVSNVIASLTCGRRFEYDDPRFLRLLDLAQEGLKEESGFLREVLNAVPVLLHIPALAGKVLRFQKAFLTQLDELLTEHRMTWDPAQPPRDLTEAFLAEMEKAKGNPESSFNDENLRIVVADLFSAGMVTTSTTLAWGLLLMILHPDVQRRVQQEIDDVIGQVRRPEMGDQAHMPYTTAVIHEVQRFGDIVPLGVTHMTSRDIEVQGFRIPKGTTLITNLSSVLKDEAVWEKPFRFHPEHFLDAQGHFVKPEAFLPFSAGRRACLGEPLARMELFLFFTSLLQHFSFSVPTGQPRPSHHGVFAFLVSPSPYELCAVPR
Chain of Cytochrome P450 1A2 (Homo sapiens) (P05177 whole entry, looked up): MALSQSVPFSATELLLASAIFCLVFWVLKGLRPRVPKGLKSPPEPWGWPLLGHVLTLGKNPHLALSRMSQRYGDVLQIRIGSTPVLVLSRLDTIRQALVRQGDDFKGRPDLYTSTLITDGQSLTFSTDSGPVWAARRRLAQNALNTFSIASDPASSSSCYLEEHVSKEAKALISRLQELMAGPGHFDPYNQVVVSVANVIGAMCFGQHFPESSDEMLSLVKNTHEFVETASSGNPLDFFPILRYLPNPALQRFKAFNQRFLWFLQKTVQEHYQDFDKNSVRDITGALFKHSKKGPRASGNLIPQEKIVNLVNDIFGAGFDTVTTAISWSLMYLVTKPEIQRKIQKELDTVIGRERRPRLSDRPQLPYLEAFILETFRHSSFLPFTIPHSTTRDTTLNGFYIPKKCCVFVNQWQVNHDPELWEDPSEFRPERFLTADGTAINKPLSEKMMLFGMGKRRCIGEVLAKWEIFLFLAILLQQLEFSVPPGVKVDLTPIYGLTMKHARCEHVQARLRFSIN
Chain of Cytochrome P450 2C9 (Homo sapiens) (P11712 whole entry, looked up): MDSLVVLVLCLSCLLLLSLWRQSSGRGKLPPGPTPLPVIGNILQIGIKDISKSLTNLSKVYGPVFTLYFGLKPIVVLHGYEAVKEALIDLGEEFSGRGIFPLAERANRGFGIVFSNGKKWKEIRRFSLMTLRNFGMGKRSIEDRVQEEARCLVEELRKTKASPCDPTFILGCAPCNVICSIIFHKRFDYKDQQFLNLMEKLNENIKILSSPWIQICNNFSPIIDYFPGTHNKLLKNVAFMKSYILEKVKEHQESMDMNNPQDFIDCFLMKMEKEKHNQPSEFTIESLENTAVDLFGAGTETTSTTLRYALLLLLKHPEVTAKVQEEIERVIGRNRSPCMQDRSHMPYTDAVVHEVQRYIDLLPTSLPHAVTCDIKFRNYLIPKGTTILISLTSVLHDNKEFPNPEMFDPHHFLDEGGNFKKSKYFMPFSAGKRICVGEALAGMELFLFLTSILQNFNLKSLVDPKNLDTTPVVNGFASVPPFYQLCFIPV
Chain of Nuclear receptor subfamily 1 group I member 2 (Rattus norvegicus) (Q9R1A7 whole entry, looked up): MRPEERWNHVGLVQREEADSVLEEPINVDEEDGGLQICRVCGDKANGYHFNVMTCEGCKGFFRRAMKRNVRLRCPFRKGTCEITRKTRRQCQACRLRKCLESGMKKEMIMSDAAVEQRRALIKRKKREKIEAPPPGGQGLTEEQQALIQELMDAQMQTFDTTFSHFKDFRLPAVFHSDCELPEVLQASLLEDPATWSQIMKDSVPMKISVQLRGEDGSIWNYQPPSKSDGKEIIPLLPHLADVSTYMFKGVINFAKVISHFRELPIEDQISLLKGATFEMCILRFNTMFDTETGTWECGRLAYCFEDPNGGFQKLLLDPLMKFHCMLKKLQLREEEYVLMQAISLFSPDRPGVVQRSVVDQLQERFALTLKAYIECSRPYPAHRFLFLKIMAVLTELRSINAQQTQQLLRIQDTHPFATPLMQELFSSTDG

As for `COc1ccc(/C=C/c2cc(OC)cc(=O)o2)cc1`, the outcome in assay [1] was inactive. In addition, the Potency entry in [2], in [3], in assay [4], in assay [5], in assay [6] and in assay [8] was “inactive” throughout. Besides, the Potency entry in [10], in [12] and in assay [13] was “inactive” throughout. In addition, the results for the Potency in [7], in assay [9] and in assay [11] were 8.84 µM (active), 4.09 µM (active) and 9.15 µM (active), respectively.

For the compound `CCCCCCCCCCCCN1CCOCC1`, the call in assay [1] was inactive. Further, the Potency entry in assay [2], in [3], in assay [4], in [5], in assay [6] and in assay [7] was “inactive” each time. For the same compound, the Potency entry in [8], in [9], in [10], in [11] and in [13] was “inactive” each time.

Turning to `O=P(c1ccccc1)(c1ccccc1)c1ccccc1`, the compound was classed as inactive in assay [1]. The Potency entry in assay [2], in assay [3], in [4], in [5], in assay [6] and in assay [8] was “inactive” throughout. In addition, the Potency was 27.3 µM (active) in assay [7], 5.64 µM (active) in assay [9] and 6.33 µM (active) in [10].

`COc1ccnc2c1CCCCC2S(=O)c1nc2ccccc2[nH]1` (centres undefined): in assay [1], the compound was called inactive. The Potency result in [2], in [3], in [4], in assay [5], in assay [6] and in [12] was “inactive” throughout. The Potency is 29.8 µM (active) in assay [7]; 0.436 µM (active) in [8]; 8.71 µM (active) in assay [9]; 12.3 µM (active) in [10]; 13.8 µM (active) in assay [11].

On to `O=C(O)c1c2ccccc2cc2ccccc12`, for which the compound was called inactive in assay [1]. The Potency result in [2], in assay [3], in [4], in [5], in assay [6] and in assay [7] was “inactive” throughout. The Potency result in [8], in assay [9], in assay [12] and in [13] was “inactive” throughout. The Potency in assay [10] is 31.6 µM (active); in assay [11], 10 µM (active).

`CC1(C)CC(=O)CC(C)(C)N1`: in [1], the compound was called inactive. Moreover, the Potency entry in [2], in assay [3], in assay [4], in assay [5], in assay [6] and in assay [7] was “inactive” throughout. The Potency result in assay [8], in [9], in assay [10], in [11], in [12] and in [13] was “inactive” throughout.

For `C=CC(C)CCC=C(C)C` (centres undefined), the result in assay [1] was inactive. Also, the Potency entry in assay [2], in [3], in assay [4], in assay [5], in [6] and in assay [7] was “inactive” throughout. In addition, the Potency result in assay [8], in assay [9], in assay [10], in [12] and in assay [13] was “inactive” throughout.

For the compound `CC(COc1ccccc1)NC(C)C(O)c1ccc(O)cc1` (centres undefined), the result in [1] was inactive. For the same compound, the Potency entry in assay [2], in assay [3], in [4], in [5], in [6] and in assay [15] was “inactive” in each case. The Potency entry in assay [16], in [12] and in [13] was “inactive” in each case. Also, the Potency in assay [7] is 23.7 µM (active); in assay [8], 0.55 µM (active); in assay [9], 8.71 µM (active); in [10] it was 15.5 µM (active); in [11] it was 17.4 µM (active). In addition, the max activation in assay [14] is 3.54%.

For the compound `O=C(O)c1ccc(O)c(O)c1`, in [1], the result was inactive. In addition, the Potency entry in [2], in [3], in [4], in [5], in [6] and in [7] was “inactive” each time. The Potency entry in assay [8], in [12] and in assay [13] was “inactive” throughout. Moreover, the Potency in assay [9] was 79.6 µM (active); in assay [10], 35.5 µM (active); in assay [11], 31.7 µM (active).
